# HPGD block – blocks human HPGD enzyme activity. P15428. purified HPGD, NADH fluorescence kinetic, PGE2 substrate. Potency, µM, inactives show at the highest dose activity change, negative = inhibition, actives largely listed as inhibitors. hit rate 4.3% among 150,000; active = well fitted inhibition curve with a large enough effect, not every such curve was filed as active; inconclusive = small, poorly fitted or top-dose-only effect, or another doubt; inactive = no such curve, though single readings can be large or run the other way
# Target sequence (P15428 whole entry, looked up): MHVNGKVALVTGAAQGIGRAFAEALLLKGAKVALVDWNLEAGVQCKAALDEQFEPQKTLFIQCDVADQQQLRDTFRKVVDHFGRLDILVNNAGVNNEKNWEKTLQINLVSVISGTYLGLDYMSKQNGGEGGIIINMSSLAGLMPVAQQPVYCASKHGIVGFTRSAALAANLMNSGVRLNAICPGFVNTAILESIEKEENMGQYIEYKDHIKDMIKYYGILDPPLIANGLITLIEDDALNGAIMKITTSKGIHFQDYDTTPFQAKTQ
#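 20 nM HPGD preincubated 15 min at room temperature with compound in 50 mM Tris-HCl pH 8, 0.01% Tween 20. Started with 1 mM NAD+ and 30 uM prostaglandin E2; NADH fluorescence (360/450 nm) read 5 times over 30-s intervals, last minus first.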
# ALOX12 inhib – blocks human 12-lipoxygenase activity. Potency, µM (top dose mostly 57.1 µM), for inactives: at the highest dose activity change, negative = inhibition, usual class: inhibitors. P18054. hit rate 0.12% among 150,000. purified 12-hLO, xylenol orange hydroperoxide absorbance; also: nearly all actives have a fitted effect of over 55% in size
#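 Purified human 12hLO (150 nM final) was preincubated with compounds for 15 min at room temperature in 25 mM Hepes pH 7.0, 0.01% Triton X-100, then reacted with 40 uM arachidonic acid for 30 min. Hydroperoxide was detected with ferrous iron/xylenol orange.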
# p53ts 32C kill – p53ts cell cytotoxicity, permissive temperature | Potency, µM (titrated, usually from 46.1 µM), without a hit: top-dose activity change, negative = cytotoxicity, usual class: cytotoxic | H1299-p53A138V at 32C, ATP luminescence viability, 24 h | AID 924 | hit rate 0.93% among 130,000;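 also: 0% = DMSO and -100% = full killing by reference compound; nearly all actives have a fitted effect of over 55% in size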
#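 ATP-content luminescence (ATPlite) read-out after 24 h compound exposure at 32C in H1299-p53A138V cells (600/well). Tested up to 46 uM. Normalized to DMSO (0%) and 100 uM tamoxifen (100% killing); Hill-fit AC50.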
# p53ts 39C kill – p53ts cell cytotoxicity, nonpermissive temperature; H1299-p53A138V viability at 39C, ATP luminescence, 24 h; hit rate 1.5% among 130,000; Potency, µM (titrated, usually from 46.1 µM), for the others: at the highest dose activity change, negative = cell killing, hits mostly cytotoxic; also: nearly all actives have a fitted effect of over 55% in size
# * hit, by the source's call; ? = inconclusive; nt = not tested or not shown; [ ] = another dose, or the depositor's remark. Most compounds without a hit are left out; they make up all but 4.4% or so of the library. Unless noted, calls follow the shape of the dose curve; as a rule, active = well fitted curve in the direction sought with a large enough effect; inconclusive = small, poorly fitted or top-dose-only effect, or another doubt; inactive = no such curve, though single readings can be large; an effect the other way counts as inactive or inconclusive. Unless noted, % is scaled to controls: 0 for no effect and ±100 for the full control effect; potency is read from the fitted curve at half-maximal effect.
SMILES,HPGD block,ALOX12 inhib,p53ts 32C kill,p53ts 39C kill
Cc1nnc(NC(=O)C(=O)c2cc(C)n(-c3ccc(C)c(C)c3)c2C)s1,nt,nt,2%,-15%
COc1cccc(-c2nnc3sc(-c4ccccn4)nn23)c1,22µM*,-12%,-2%,5%
Cc1cccc2c1N(CCCOc1ccc(C(C)(C)C)cc1)C(=O)C2=O,8.9µM*,-20%,nt,nt
C/C(=C\C(=O)c1ccncc1)Nc1ccccc1O,14µM*,-1%,0%,-9%
CCn1c2ccccc2c2nc3cc(S(=O)(=O)N4CCOCC4)ccc3nc21,2µM*,-18%,-3%,-8%
Cc1cc(C(=O)Nc2ccc3c(c2)OCCO3)c(C)o1,-2%,-3%,16µM*,13µM*
COc1ccc(NC(=O)CN2C(=O)CSc3ccc(S(=O)(=O)N(C)C)cc32)cc1OC,nt,nt,-15%,5%
Cc1ccc(/C=C/C(=O)N2CCN(S(=O)(=O)c3c(C)c(C)cc(C)c3C)CC2)o1,25µM*,-15%,nt,nt
CN1[C@@H]2CC[C@@H]1CC(OC(=O)[C@H](CO)c1ccccc1)C2 (stereo partly drawn),-1%,-2%[0.00818 µM],nt,nt
Cc1noc(/C=C/c2ccco2)c1S(=O)(=O)N1CCC(C(=O)N2CCc3ccccc3C2)CC1,20µM*,-12%,1%,-1%
Cc1ccc(NC(=O)C(=O)NCC(c2ccc3c(c2)OCO3)N2CCN(C)CC2)cc1C (stereo not drawn),nt,nt,1%,-11%
CCCOc1ccccc1C1C(C(=O)Nc2ccccc2)=C(C)Nc2nnnn21 (stereo not drawn),nt,nt,15%,7%
COC(=O)C1=C(c2ccccc2)c2ccccc2S(=O)(=O)N1CC(=O)Nc1cccc(C(C)=O)c1,nt,nt,-6%,0%
COc1ccccc1NC(=O)C1=C(C)Nc2c(C(=O)Nc3ccc(F)cc3)cnn2C1c1ccc(Cl)cc1 (stereo not drawn),nt,nt,10%,7%
Cc1cccc2c1N(CCCOc1ccccc1)C(=O)C2=O,28µM*,-21%,nt,nt
CCOC(=O)c1sc(NC(=O)c2cccc(S(=O)(=O)N3CCN(C)CC3)c2)cc1C,25µM*,-13%,0%,-15%
O=C(Nc1ccc(N2CCCC2)c(Cl)c1)c1ccco1,-16%,-8%,10µM*,7.9µM*
O=S(=O)(c1cccc(C(F)(F)F)c1)n1c(/C=C/c2ccccc2)nc2ccccc21,nt,nt,13µM*,13µM*
COC1=C(Nc2ccccc2)C(=O)c2ccccc2C1=O,10µM*,-9%,nt,nt
O=c1cc(N2CCc3ccccc32)[nH]c(=O)n1-c1ccc(Br)cc1,28µM*,-8%,nt,nt
CSc1nc(N)nc(SCC(=O)C(C)(C)C)c1C#N,13µM*,-3%,nt,nt
Cc1nc2ccc(NC(=O)c3cc([N+](=O)[O-])cc([N+](=O)[O-])c3Cl)cc2s1,7.1µM*,-1%,-15%,2%
COc1ccc(NC(=O)c2ccc(-c3ccc(-c4noc(C)n4)cc3C)cc2)cc1N1CCN(C)CC1,?,-4%,?,20µM*
CCOC(=O)c1sc(NC(=O)CSc2nncs2)c(C(=O)OCC)c1C,28µM*,-13%,-2%,3%
N#CC1=C(N)SC(N)=C(C#N)C1CCc1ccccc1,14µM*,-29%,-11%,-13%
SMILES,HPGD block,ALOX12 inhib,p53ts 32C kill,p53ts 39C kill
CN(Cc1ccccc1)C(=O)COC(=O)c1ccc2c(c1)OCO2,-14%,-13%,8%,-8%
N#C/C(=C\c1c(N2CCC(C(N)=O)CC2)nc2ccccn2c1=O)C(=O)NCc1ccco1,-11%,-3%,nt,9%
COc1ccccc1CNC(=O)CCC1N=C2c3ccccc3N=C(SCc3ccccc3Cl)N2C1=O (stereo not drawn),nt,nt,24%,-11%
O=c1c2ccccc2sn1-c1cc(S(=O)(=O)N2CCOCC2)ccc1N1CCOCC1,0.79µM*,2.2µM*,-3%,-6%
CC(C)C[C@H](N)c1nnc(S(=O)(=O)Cc2ccc(F)cc2)o1,25µM*,-13%,3%,-24%
CCCOc1ccc(CN(CCC#N)C(=S)NC(=O)c2ccccc2)cc1,28µM*,-5%,nt,nt
CCOC(=O)c1ccc2c(c1)nc(SCC(=O)c1cc3ccccc3o1)n2CC,-22%,4%,nt,nt
COc1ccccc1CNC(=O)c1cccn1-c1nnc(N2CCCCC2)s1,nt,nt,7%,-3%
O=C(CN1C(=O)CCSc2ccc(S(=O)(=O)N3CCCC3)cc21)Nc1cccc(Cl)c1,nt,nt,0%,-11%
Cc1ccc(-c2cc(=O)c3ccccc3[nH]2)cc1,?,-3%[0.00818 µM],nt,nt
COc1ccc2[nH]cc(CCNC(=O)Nc3cc(C)cc(C)c3)c2c1,nt,nt,1%,13µM*
Cc1ccc(CNS(=O)(=O)c2ccc3[nH]c4c(c3c2)CCCCC4)cc1,nt,nt,-2%,20µM*
COc1ccc(CNC(=O)C2CCN(S(=O)(=O)Cc3ccccc3)CC2)cc1,nt,nt,0%,13%
CCc1ccc(C(=O)NC2=NC(c3ccccc3F)CC(=O)N2)cc1 (stereo not drawn),nt,nt,4%,-6%
Cc1cn2c(=O)cc(COc3cc(C)c(Cl)c(C)c3)nc2s1,nt,nt,-7%,-3%
COc1ccc(NC(=O)c2c(NCc3ccc(OC)c(OC)c3OC)sc3c2CCC3)c(OC)c1,nt,nt,-4%,12%
O=S1(=O)C=C(Sc2nc3ccccc3s2)c2ccccc21,?,-12%,13µM*,?
O=c1[nH]c(CSc2nc3ccccc3[nH]2)nc2c1cnn2-c1ccccc1,-10%,-1%,nt,nt
CC1(C)Cc2c(c(-c3ccco3)[nH]c(=O)c2C#N)CS1,14µM*,-16%,nt,nt
CC1CCCCN1C(=O)N[C@@H](Cc1ccccc1)C(=O)O (stereo partly drawn),-4%,2%,4%,9%
Cc1ccc(Cl)cc1N1CCN(C(=O)C2CCN(S(=O)(=O)Cc3ccccc3)CC2)CC1,nt,nt,3%,14%
COc1ccc(N(CC(=O)NCCSC2CCCCC2)S(C)(=O)=O)c(OC)c1,22µM*,-5%,nt,nt
O=C(Cn1cnc2c(nnn2Cc2ccccc2)c1=O)c1ccccc1,22µM*,0%,0%,0%
COc1ccc(NC(=O)N2CCc3nc(COc4ccccc4)c4c(c3C2)CO[C@@H](C)C4)cc1,-5%,0%[11.4 µM],nt,nt
O=C(NC1CCCC1)c1csc2c1CCCC2,16µM*,-7%,0%,-15%
SMILES,HPGD block,ALOX12 inhib,p53ts 32C kill,p53ts 39C kill
CC1(C)OC2CC(=O)OCC23C1CC(=O)C1(C)C3CC[C@@]2(C)[C@H](c3ccoc3)OC(=O)C3OC312 (stereo partly drawn),-9%,-3%[0.00818 µM],nt,nt
O=C(NCc1ccccn1)c1ccc(Br)s1,?,1%,2%,5%
Cc1sc2c(c1C)c(=O)n(-c1ccccc1)c(=O)n2CC(=O)c1ccc(Cl)cc1,nt,nt,13%,-9%
CCn1c(/C(C#N)=N/O)nc2ccccc21,35µM*,-5%,nt,nt
Cc1nn(-c2nnc(NC3CCCCC3)nn2)c(C)c1Br,16µM*,-4%,nt,nt
COCOc1cc(OC)ccc1C(=O)/C=C\c1ccc2c(c1)OCO2,nt,nt,-4%[9.22 µM],-17%[9.22 µM]
N#Cc1c(C(F)(F)F)cc(-c2cccs2)nc1SCC(=O)Nc1cccc(Cl)c1,nt,nt,-2%,-5%
COc1ccc(C2CC(=O)N3CN(C4CCCCC4)CSC3=C2C#N)c(OC)c1 (stereo not drawn),nt,nt,11%,30%
CC(C)Oc1ccc(CNC(=O)c2ccc3nc(SCc4ccc(F)cc4)n(C)c3c2)cc1,nt,nt,-5%,11%
O=[N+]([O-])c1ccc(C(=S)N2CCN(Cc3ccccc3)CC2)cc1,-22%,2%,nt,nt

# Bioassay records: PubChem, National Center for Advancing Translational Sciences (NCATS)
